High-throughput results from PubChem.
The list is not random: actives were taken first. Their share in the collection is about 10%.
HP1b binding inh: blocks HP1-beta chromodomain binding to methylated histone tails | AlphaScreen HP1-beta / biotin-H3K9me3 peptide binding | Potency, µM (top dose mostly 114 µM), hits mostly inhibitors | P83916 | 390,000 tested, 0.56% active; further: nearly all actives have a fitted effect of over 70% in size
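AlphaScreen: HP1-beta (50 nM) preformed 30 min with biotin-H3(1-18)K9me3 peptide (50 nM) in PBS pH 7.4, 0.01% Tween-20. Compound added for 30 min at RT, then streptavidin donor/nickel chelate acceptor beads (10 ug/mL) for 30 min.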
G9a inh: inhibitors of human histone lysine methyltransferase G9a. AID 504332. G9a H3K9 monomethylation, AlphaScreen, 2 h. Potency, µM (titrated, usually from 102 µM), most hits filed as inhibitors. 350,000 tested, 8.8% active. Q96KQ7; further: nearly all actives have a fitted effect of over 75% in size
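Readings reflect AlphaScreen signal from monomethyl-H3K9 antibody detection. HMT at 20 nM; substrate b-H3K9 500 nM; cofactor SAM 20 uM; 2 h RT reaction; compounds tested as titrations in qHTS with 15 min preincubation.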
Six1-Eya2 blk: Six1/Eya2 interaction inhibition. Q15475+O00167. AlphaScreen GST-Six1/His-Eya2 binding, biochemical; active compounds read low. activity change, % (no concentration beside the values). 360,000 tested, 0.56% active. AID 651725; in the data active means activity change below about -65%; inconclusive means mostly about -30% to -63%
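Six1/Eya2 binding was read as AlphaScreen signal after compounds were pinned into GST-Six1 plus His-tagged Eya2 (5X stock 250/500 nM) in pH 8.0 Tris/NaCl/TCEP buffer, beads added, then incubated 1 h, 37 C, dark.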
CtBP-E1A inh: inhibitors of CtBP/E1A interaction | AlphaScreen GST-E1A/His-CtBP binding, 1536-well; active compounds read low | activity change, % (no concentration beside the values) | 340,000 tested, 0.49% active; in the data active means activity change below about -65%; inconclusive means mostly about -30% to -63%
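Protein mix (5X: 125 nM each GST-E1A, His-CtBP) was incubated with pinned compound 2 h at 37 deg C in dark, in 50 mM Tris pH 8.0 buffer with 300 mM NaCl. Glutathione donor and nickel acceptor beads followed; AlphaScreen signal read after 1 h.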
JMJD2A Tudor inh: blocks the human JMJD2A Tudor domain. AlphaScreen JMJD2A-Tudor / H3K4me3 peptide binding. O75164. Potency, µM (top dose mostly 114 µM), most hits filed as inhibitors. 390,000 tested, 4.4% active; further: nearly all actives have a fitted effect of over 50% in size
Target sequence (O75164 whole entry, looked up, the tested form may be a part): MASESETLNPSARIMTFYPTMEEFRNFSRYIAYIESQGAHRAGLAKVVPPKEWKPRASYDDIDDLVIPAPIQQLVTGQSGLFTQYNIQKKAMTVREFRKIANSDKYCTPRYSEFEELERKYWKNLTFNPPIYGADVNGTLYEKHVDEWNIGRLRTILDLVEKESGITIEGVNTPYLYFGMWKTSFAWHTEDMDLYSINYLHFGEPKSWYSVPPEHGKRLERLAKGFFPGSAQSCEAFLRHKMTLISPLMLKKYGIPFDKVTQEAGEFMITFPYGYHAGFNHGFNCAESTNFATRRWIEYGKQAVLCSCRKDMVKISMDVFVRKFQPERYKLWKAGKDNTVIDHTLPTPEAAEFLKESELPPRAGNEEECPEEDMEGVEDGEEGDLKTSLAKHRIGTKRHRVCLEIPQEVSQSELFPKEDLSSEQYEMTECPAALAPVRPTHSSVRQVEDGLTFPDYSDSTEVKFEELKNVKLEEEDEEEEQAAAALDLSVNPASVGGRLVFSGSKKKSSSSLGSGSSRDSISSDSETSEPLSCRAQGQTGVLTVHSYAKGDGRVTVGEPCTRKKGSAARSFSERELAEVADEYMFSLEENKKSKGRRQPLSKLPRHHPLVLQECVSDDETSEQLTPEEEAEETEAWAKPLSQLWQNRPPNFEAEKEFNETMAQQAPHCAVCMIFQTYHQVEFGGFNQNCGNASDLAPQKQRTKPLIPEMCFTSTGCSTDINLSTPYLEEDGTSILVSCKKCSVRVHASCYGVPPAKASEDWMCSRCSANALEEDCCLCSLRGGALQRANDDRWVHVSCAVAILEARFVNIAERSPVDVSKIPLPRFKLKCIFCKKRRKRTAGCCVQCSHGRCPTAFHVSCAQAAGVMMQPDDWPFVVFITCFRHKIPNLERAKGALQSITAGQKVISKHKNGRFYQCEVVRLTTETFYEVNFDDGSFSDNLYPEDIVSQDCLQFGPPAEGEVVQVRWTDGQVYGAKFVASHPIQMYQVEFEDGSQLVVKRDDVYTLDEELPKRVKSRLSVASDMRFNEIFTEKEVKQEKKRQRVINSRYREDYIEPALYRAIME
BAZ2B inh: blocks human BAZ2B; Q9UIF8; Potency, µM (series often up to 114 µM), usual class: inhibitors; 360,000 tested, 4.4% active; AlphaScreen BAZ2B-H3K14Ac peptide displacement; further: nearly all actives have a fitted effect of over 60% in size
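BAZ2B (50 nM) with biotin-H3(5-23)K14Ac peptide (50 nM) in PBS pH 7.4, 0.01% Tween-20, preformed 30 min, then compound 30 min at room temperature; top concentration 110uM. AlphaScreen streptavidin donor/nickel chelate acceptor beads (10 ug/mL final), 20 min dark, signal read.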
A number is an active result; [ ] = dose if it differs, or a comment. Unless noted, the call rests on the fitted dose curve; in most records, active means well fitted inhibition curve with a large enough effect; inconclusive means small, poorly fitted or top-dose-only effect; inactive means no such curve, though single readings can be large or run the other way.

What do the screens show for `Cc1ccc(C)c2[nH]c(=O)c(CN(CCN3CCCC3)C(=O)Nc3cccc(Cl)c3)cc12`?
HP1b binding inh: inactive; G9a inh: 28µM; Six1-Eya2 blk: inactive; CtBP-E1A inh: inactive; JMJD2A Tudor inh: inactive; BAZ2B inh: inactive

How did CCn1ncc(-c2csc(N)n2)c1C do in these assays?
HP1b binding inh: inactive; G9a inh: inactive; Six1-Eya2 blk: inactive; CtBP-E1A inh: inactive; JMJD2A Tudor inh: inactive; BAZ2B inh: inconclusive

Results for COc1cc(/C=C2\SC(=O)N(c3ccc(Cl)cc3)C2=O)cc([N+](=O)[O-])c1O ?
HP1b binding inh: inconclusive; G9a inh: 7.9µM; Six1-Eya2 blk: inactive; CtBP-E1A inh: inactive; JMJD2A Tudor inh: 7.9µM; BAZ2B inh: 7.1µM

How did Cc1ccc(N2CCn3c2nc2c3c(=O)n(CCCc3ccccc3)c(=O)n2C)cc1C do in these assays?
HP1b binding inh: inactive; G9a inh: inactive; JMJD2A Tudor inh: inactive; BAZ2B inh: inactive

Results for Cc1ccc(CNC(=O)c2cc3c(=O)n(C)c4ccccc4c3n2C)cc1 ?
HP1b binding inh: inactive; G9a inh: inactive; Six1-Eya2 blk: inactive; CtBP-E1A inh: inactive; JMJD2A Tudor inh: inactive; BAZ2B inh: inactive

What do the screens show for `COc1ccc(-c2c3c(=O)n(C)c(=O)n(C)c3cn2C2CCCCC2)cc1`?
HP1b binding inh: inconclusive; G9a inh: inconclusive; Six1-Eya2 blk: inactive; CtBP-E1A inh: inactive; JMJD2A Tudor inh: inconclusive; BAZ2B inh: 50.1µM

Results for Cc1cccc(-c2ncc(CN3CCN(CC(C)C)C(CCO)C3)cn2)c1 (centres undefined) ?
HP1b binding inh: inactive; G9a inh: inactive; Six1-Eya2 blk: inactive; CtBP-E1A inh: inactive; JMJD2A Tudor inh: 17.8µM; BAZ2B inh: inactive

Results for O=C(O)c1ccc(Nc2nc3ccccc3c3nncn23)cc1 ?
HP1b binding inh: inactive; G9a inh: inactive; JMJD2A Tudor inh: inactive; BAZ2B inh: inactive

What do the screens show for `Cc1ccccc1NC(=O)CCC(=O)N/N=C/c1ccncc1`?
HP1b binding inh: inactive; G9a inh: 7.1µM; Six1-Eya2 blk: inactive; CtBP-E1A inh: inactive; JMJD2A Tudor inh: inactive[11.4 µM]; BAZ2B inh: inconclusive

How did O=C(CSc1nnc2scc(-c3ccc(Cl)cc3)n12)Nc1ccc(F)cc1 do in these assays?
HP1b binding inh: inactive; G9a inh: inactive; JMJD2A Tudor inh: inactive; BAZ2B inh: inactive

How did O=C(CN1CCOCC1)Nc1nc2ccc(Cl)cc2s1 do in these assays?
HP1b binding inh: inactive; G9a inh: inactive; Six1-Eya2 blk: inactive; JMJD2A Tudor inh: inactive; BAZ2B inh: inactive

What do the screens show for `COc1cc(NC(=O)Cc2c(C(=O)O)c(C)cn2C)cc(OC)c1`?
HP1b binding inh: inactive; G9a inh: inactive; JMJD2A Tudor inh: inactive; BAZ2B inh: inconclusive

What do the screens show for `CCNC(=O)C1(C)CCCN(C(=O)c2cc(-c3cccs3)oc2C)C1` (centres undefined)?
Six1-Eya2 blk: inactive; CtBP-E1A inh: inactive

What do the screens show for `Cc1cccc(C(=O)NNS(=O)(=O)c2ccccc2[N+](=O)[O-])c1`?
HP1b binding inh: inactive; G9a inh: inconclusive; Six1-Eya2 blk: inactive; CtBP-E1A inh: inactive; JMJD2A Tudor inh: inconclusive; BAZ2B inh: inactive

How did O=C(O)CC1S/C(=N/N=C/c2ccc(-c3ccc(Cl)cc3[N+](=O)[O-])o2)NC1=O (centres undefined) do in these assays?
HP1b binding inh: inactive; G9a inh: 14µM; Six1-Eya2 blk: inactive; CtBP-E1A inh: inactive; JMJD2A Tudor inh: inconclusive; BAZ2B inh: inconclusive

Results for CCOc1c(Cl)cc(CNc2nnnn2C)cc1OC ?
HP1b binding inh: inactive; G9a inh: inactive; Six1-Eya2 blk: inactive; CtBP-E1A inh: inactive; JMJD2A Tudor inh: inactive; BAZ2B inh: inactive

What do the screens show for `COCCCN(C(=S)Nc1cc(Cl)cc(Cl)c1)C(C)c1ccccn1` (centres undefined)?
HP1b binding inh: inactive; G9a inh: inconclusive; Six1-Eya2 blk: inactive; JMJD2A Tudor inh: inactive; BAZ2B inh: inactive

Results for Cc1nc2nc(C)c(NS(=O)(=O)c3ccc(Cl)s3)c(=O)n2[nH]1 ?
HP1b binding inh: inactive; G9a inh: inactive; Six1-Eya2 blk: inactive; CtBP-E1A inh: inactive; JMJD2A Tudor inh: inactive; BAZ2B inh: inactive

What do the screens show for `Cc1cc(/C=C(\C#N)c2nc3ccccc3[nH]2)c(C)n1C`?
HP1b binding inh: inactive; G9a inh: inactive; Six1-Eya2 blk: inactive; CtBP-E1A inh: inactive; JMJD2A Tudor inh: inactive; BAZ2B inh: inactive

How did C=C(C)C(=O)NNc1ccccc1 do in these assays?
HP1b binding inh: inactive; G9a inh: 11µM; Six1-Eya2 blk: inactive; CtBP-E1A inh: inactive; JMJD2A Tudor inh: inactive; BAZ2B inh: inactive

What do the screens show for `COc1ccccc1NC(=O)c1oc2ccccc2c1NC(=O)c1cccc(OC)c1OC`?
HP1b binding inh: inactive; G9a inh: inactive; JMJD2A Tudor inh: inactive; BAZ2B inh: inactive

How did c1coc(CNC2CCCCCCC2)c1 do in these assays?
HP1b binding inh: inactive; G9a inh: 20µM; Six1-Eya2 blk: inactive; CtBP-E1A inh: inactive; JMJD2A Tudor inh: 50.1µM; BAZ2B inh: 89.1µM

How did Cc1cc(=O)[nH]c(N/N=C/c2c(F)c(F)c(F)c(F)c2F)n1 do in these assays?
HP1b binding inh: inactive; G9a inh: inactive; Six1-Eya2 blk: inactive; CtBP-E1A inh: inactive; JMJD2A Tudor inh: inactive; BAZ2B inh: inconclusive

What do the screens show for `Cc1csc(Nc2ccccc2)[n+]1-c1ccccc1`?
HP1b binding inh: 28.2µM; G9a inh: 10µM; Six1-Eya2 blk: inactive; CtBP-E1A inh: inconclusive; JMJD2A Tudor inh: 22.4µM; BAZ2B inh: 44.7µM

What do the screens show for `COc1cccc(N=Nc2ccc(O)c3ncccc23)c1`?
HP1b binding inh: inconclusive; G9a inh: 10µM; Six1-Eya2 blk: -70; CtBP-E1A inh: -96; JMJD2A Tudor inh: 18µM; BAZ2B inh: 7.9µM

How did CC1(C(=O)NCc2ccc(C(F)(F)F)cc2)CCN1C1Cc2ccccc2C1 (centres undefined) do in these assays?
Six1-Eya2 blk: inactive; CtBP-E1A inh: inactive

How did O=C(NC(=S)Nc1ccc(Cc2ccncc2)cc1)c1ccccc1F do in these assays?
HP1b binding inh: inactive; G9a inh: 79µM; Six1-Eya2 blk: inactive; CtBP-E1A inh: inactive; JMJD2A Tudor inh: inactive; BAZ2B inh: inactive

How did CC(C)c1ccccc1NC(=O)CCc1nc2ccccc2s1 do in these assays?
HP1b binding inh: inactive; G9a inh: 20µM; Six1-Eya2 blk: inactive; CtBP-E1A inh: inactive; JMJD2A Tudor inh: inactive; BAZ2B inh: inactive

Results for CC(=O)n1cc(Nc2ccccc2C(=O)O)c2ccccc21 ?
HP1b binding inh: inactive; G9a inh: 40µM; Six1-Eya2 blk: inactive; CtBP-E1A inh: inactive; JMJD2A Tudor inh: inactive; BAZ2B inh: inactive

What do the screens show for `CCOC(=O)c1ccc(NS(=O)(=O)c2c(C)n[nH]c2C)cc1`?
HP1b binding inh: inactive; G9a inh: inactive[12.7 µM]; Six1-Eya2 blk: inactive; CtBP-E1A inh: inactive; JMJD2A Tudor inh: inactive; BAZ2B inh: inactive

What do the screens show for `CCCOc1ccc(OCCOCCN2CCc3ccccc3C2)cc1`?
HP1b binding inh: inconclusive; G9a inh: 10µM; Six1-Eya2 blk: inactive; CtBP-E1A inh: inactive; JMJD2A Tudor inh: 3.5µM; BAZ2B inh: 50µM
